Screens as filed in PubChem BioAssay.
A selection: hits, their analogues and other compounds. The true share with any hit is near 6.3%.
TIM10 inh: growth inhibitors of TIM10 yeast strain. hit rate 1.4% among 330,000. inhibition, % at 10 µM. S. cerevisiae TIM10 strain growth, BacTiter-Glo luminescence, 24 h;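 active means inhibition of 40% or more at the single tested concentration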;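 further: wild-type TIM10 isogenic control strain grown at permissive 25 °C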
tim23-1 inh: growth inhibitors of tim23-1 mutant yeast; S. cerevisiae tim23-1 growth, BacTiter-Glo luminescence, 24 h; inhibition, % at 20 µM; hit rate 1.3% among 330,000;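 active means growth inhibition of the mutant yeast at or above 50%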;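 further: temperature-sensitive mutant grown at 25 °C; plate controls were DMSO-treated mutant yeast for no effect and medium wells lacking yeast for full effect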
MPTP inh: permeability transition pore inhibition; isolated mouse mitochondria, Ca2+ swelling absorbance, 30 min; inhibition, % at 10 µM; hit rate 1.4% among 360,000; AID 602449;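 active means inhibition of 50% or more, scaled per plate between neutral and stimulator controls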;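 further: 0% = DMSO wells given calcium and 100% = 1 mM EGTA wells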
Mdm2-MdmX inh: human Mdm2/MdmX binding inhibition; O15151+Q00987; SaOS-2 split-luciferase Mdm2/MdmX complementation, luminescence; inhibition, % at 8 µM; hit rate 3% among 330,000; AID 485346;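 active means inhibition of at least 50% at 8 µM in the primary screen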
tim10-1 inh: growth inhibitors of tim10-1 mutant yeast; S. cerevisiae tim10-1 ts strain growth, BacTiter-Glo, 24 h; hit rate 2.2% among 330,000; inhibition, % at 20 µM;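 active means inhibition of at least 40%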;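 further: mutant grown at 25 °C; 0% = DMSO wells with yeast and 100% = wells holding no yeast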
Mdm2-MdmX conf: confirmation of human Mdm2/MdmX interaction inhibitors | shares compounds with Mdm2-MdmX inh | Mdm2-MdmX binding, luminescent assay | inhibition, % at 8 µM | hit rate 55% among 10,000; in the data active means inhibition above about 40%
FLuc counter: full-length luciferase inhibition in Mdm2/MdmX counter-screen; shares compounds with Mdm2-MdmX inh; SaOS-2 full-length luciferase counterscreen, luminescence; inhibition, % at 8 µM; hit rate 77% among 6,200; AID 504607;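 active means mean inhibition at 8 µM reaching about 37%, which flags the compound as non-specific, limit read from the data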;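 further: p53-null SaOS-2 cells with luciferase driven by a doxycycline-inducible promoter; compound on cells about two nights before reading with doxycycline added after day one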
* hit, by the source's call; nt = no result given.

SMILES | TIM10 inh | tim23-1 inh | MPTP inh | Mdm2-MdmX inh | tim10-1 inh | Mdm2-MdmX conf | FLuc counter
CCOC(=O)C1=C(C)Nc2ccccc2N=C1NC(=O)c1oc2ccccc2c1COC | -4 | 1 | 0 | 59* | -5 | 50* | 77*
CC(=O)Nc1cc(-c2ccc(N3CCN(C)CC3)cc2)cn2c(-c3ccc(S(C)(=O)=O)cc3)cnc12 | nt | nt | 0 | nt | nt | nt | nt
CCOC(=O)N1CCN(S(=O)(=O)c2ccc(C(=O)Nc3sc4c(c3C(N)=O)CC(C)(C)NC4(C)C)cc2)CC1 | -2 | -11 | 1 | 31 | 0 | nt | nt
CN(CC(=O)Nc1cccc(F)c1)CC(=O)Nc1ccc(Cl)cc1[N+](=O)[O-] | -3 | 33 | 1 | 6 | 11 | nt | nt
COc1cc(OC)cc(-c2c(-c3cccs3)c3cc(-c4ccc(C(N)=O)cc4)ccc3n2C)c1 | 3 | 5 | 0 | 86* | 1 | -16 | nt
O=C(N/N=C/c1c(O)ccc2ccccc12)c1ccc(Br)o1 | -73 | 43 | 10 | 87* | -20 | 81* | 54*
CC1=C(C(=O)N(C(C)C)C(C)C)CC(CC(=O)NC2CC2)C(=O)N1Cc1ccc(F)cc1 (centres undefined) | nt | nt | 0 | nt | nt | nt | nt
Cc1nn(CCO)c2ncc(C(=O)c3cc(Cl)ccc3O)cc12 | -25 | 9 | 1 | 3 | -4 | nt | nt
COc1ccc(C(=O)Nc2ccc(SC(F)F)cc2)cc1 | -8 | 14 | 2 | -178 | 10 | nt | nt
O=C(C[C@H]1CC[C@@H]2[C@H](COC[C@@H](O)CN2Cc2cccc(F)c2)O1)NCC1CCCCC1 | nt | nt | 0 | nt | nt | nt | nt
CCCCCCCNC(=O)C1(CC2CC(c3cccc(Br)c3)=NO2)CCNCC1 (centres undefined) | 7 | 20 | 0 | 100* | 27 | 85* | 60*
COc1ccccc1-c1cc(C(=O)Nc2cc(C)nn2-c2ccccc2)no1 | -6 | 12 | 0 | 57* | 11 | 62* | 45*
CCCN(CCC)Cc1cc(=O)oc2cc(C)c(Cl)cc12 | nt | nt | 0 | nt | nt | nt | nt
CCN(CC)CCOC(=O)c1ccc(NC(=O)CCCN2C(=O)/C(=C/c3cccs3)SC2=S)cc1 | 5 | 18 | 0 | 59* | 38 | 17 | nt
COc1cccc(/C=N/NC(=O)c2[nH]c(C)c(C(=O)N/N=C/c3cccc(OC)c3O)c2C)c1O | -103 | 7 | 37 | 62* | 16 | 43* | 70*
O=C(NC(c1ccc(-c2ccccc2)cc1)c1cnccn1)C1CCN(CCOc2ccc(F)cc2)CC1 (centres undefined) | nt | nt | 1 | nt | nt | nt | nt
Cc1onc(-c2ccccc2)c1C(=O)OCC(=O)Nc1ccccc1Cl | nt | nt | 1 | nt | nt | nt | nt
COc1cccc(CNc2nc3cc(-c4ccc(OC)cc4C)sc3c(=O)n2C)c1 | nt | nt | -1 | nt | nt | nt | nt
O=C(N/N=C/c1cccs1)c1cc(-c2ccc3ccccc3c2)n[nH]1 | 6 | 30 | 3 | 28 | -23 | nt | nt
O=C1NC(=S)N/C1=C/c1cc2c(cc1[N+](=O)[O-])OCO2 | -7 | 0 | -2 | 55* | -3 | 29 | nt
CCN(CC)S(=O)(=O)c1ccc2oc(SCC(=O)Nc3cc(C)on3)nc2c1 | -8 | 11 | 0 | 55* | 12 | 57* | 52*
COc1cc(C(O)c2nc(/C=C/c3ccc(C(F)(F)F)cc3)cs2)ccc1F (centres undefined) | nt | nt | 2 | nt | nt | nt | nt
CCN1CCN(Cc2ccc(NC(=O)c3cc(NC(=O)c4cncc(-c5ccc(C#N)cc5)c4)cc(OC)c3)cc2C(F)(F)F)CC1 | 2 | -12 | 7 | 100* | 11 | 20 | nt
COc1cccc(/C=C/C(=C2/C(=O)N(c3ccccc3)N=C2C)c2ccc(Br)cc2)c1OC | 6 | 27 | -1 | 59* | 20 | 10 | nt
CC1CCN(C(=O)CCCl)c2ccccc21 (centres undefined) | nt | nt | 0 | nt | nt | nt | nt
SMILES | TIM10 inh | tim23-1 inh | MPTP inh | Mdm2-MdmX inh | tim10-1 inh | Mdm2-MdmX conf | FLuc counter
O=C(NCCN1CCC(n2c(=O)[nH]c3ccccc32)CC1)c1ccc(Cl)cc1Cl | nt | nt | 0 | nt | nt | nt | nt
COc1ccc(OC)c(/C=N\NC(=O)c2ccc(-c3ccccc3)cc2)c1 | -19 | 6 | 0 | 4 | 14 | nt | nt
C[C@H](CO)N1C[C@H](C)[C@@H](CN(C)C(=O)Nc2cc(F)ccc2F)Oc2ncc(-c3cccc(F)c3)cc2C1=O | nt | nt | 1 | nt | nt | nt | nt
c1ccc(COc2ccccc2CNC2CCCC2)cc1 | -23 | -12 | -1 | 37 | 5 | nt | nt
CCCCC(=O)/C=C/n1c(=S)oc2ccccc21 | 20 | 26 | 1 | 100* | 26 | 33 | nt
COC(=O)c1c(C)n(-c2ccc(OC)cc2)c2ccc(O)cc12 | 16 | 23 | 1 | 66* | 31 | 64* | 20
COC(=O)c1ccccc1NC(=O)c1ccc(-c2ccc(Br)cc2)o1 | 0 | 10 | 1 | 58* | 1 | 62* | 152*
N#CC(c1ccc(Cl)nn1)c1ccc(Cl)cc1Cl (centres undefined) | 5 | -16 | -2 | 56* | -11 | 18 | nt
Cc1ccc(NC(=O)Cn2nnc(C(=O)NCCc3ccccc3)c2N)cc1Cl | 2 | 6 | 2 | 53* | 20 | 47* | 29
CC1=C(C(=O)N(C(C)C)C(C)C)CC(CC(=O)NCCc2ccccn2)C(=O)N1CCCN1CCCC1=O (centres undefined) | nt | nt | 0 | nt | nt | nt | nt
CCc1nc2c(OCCC3CCCCC3)cccn2c1N(C=O)Cc1ccc(OC)cc1 | nt | nt | 0 | nt | nt | nt | nt
COc1ccc(-c2nc(NC(=O)c3ccccc3)sc2-c2ccc([N+](=O)[O-])cc2)cc1 | 17 | 23 | 2 | 64* | 28 | 10 | nt
Cc1cc(-n2c(SCC(=O)Nc3ccc(Br)cc3)nc3n[nH]c(C)c3c2=N)ccc1Cl | -9 | 0 | 3 | 86* | 9 | 43* | 64*
CSCCC1NC(=O)C(C(C)=NNC(N)=O)=C1O (centres undefined) | nt | nt | -2 | nt | nt | nt | nt
Cc1ccc(NC(=O)CSc2nnnn2-c2ccc3c(c2)OCO3)cc1C | -42 | -13 | 4 | 49 | 1 | nt | nt
CS(=O)(=O)c1ccc(C(=O)OCC(=O)NCc2cccs2)cc1[N+](=O)[O-] | 18 | 32 | 1 | 73* | 35 | 53* | 21
CCOC(=O)c1ccccc1NC(=O)Cn1c(-c2nonc2N)nc2ccccc21 | 5 | 20 | 4 | 61* | 12 | 55* | 77*
CC(=O)c1cccc(NC(=O)Nc2ccc3c(c2)CCC3)c1 | 4 | 8 | 34 | -21 | 21 | nt | nt
Cc1cccc(NC(=O)/C(C#N)=C/c2ccc(F)cc2)n1 | 26 | 47 | 0 | 29 | 32 | nt | nt
CCCOc1c(OC)cccc1C1CC(=O)Nc2cc3c(cc21)OCCO3 (centres undefined) | 14 | 22 | -2 | 52* | 9 | 55* | 68*
COc1cccc(C(=O)O/N=C(\N)c2ccc([N+](=O)[O-])cc2)c1 | -4 | 1 | -1 | -9 | 27 | nt | nt
CCCC(=O)NC(c1ccc(OC)cc1)c1c(O)ccc2ccccc12 (centres undefined) | -3 | 15 | 0 | 50* | 31 | 39 | 61*
CC(C)c1c(C(=O)N/N=C/c2ccccc2OCc2c(F)cccc2Cl)nnn1-c1nonc1N | 2 | 4 | 0 | 57* | 3 | 52* | 55*
